# According to PubChem BioAssay (NCATS):
# Records with an inconclusive call do not appear. A call without a number means that no potency is given here. Values without a mark were called inactive. Calls of active or inactive are those of the source. The call rests on the fitted dose curve; in most records, active means well fitted curve in the direction sought with a large enough effect; inconclusive means small, poorly fitted or top-dose-only effect, or another doubt; inactive means no such curve, though single readings can be large; an effect the other way counts as inactive or inconclusive.
# How the values were obtained:
# [1] = target: Rap guanine nucleotide exchange factor 3 (Homo sapiens) (UniProt O95398); assay: Confirmatory qHTS for agonist of cAMP-regulated guanine nucleotide exchange factor 3 (EPAC1) (AID 1645881);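 further: EPAC1 catalysed release of BODIPY-GDP from Rap1B seen as fluorescence loss; nearly all actives have a fitted effect of over 75% in size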
# [2] = target: Rap guanine nucleotide exchange factor 4 (Homo sapiens) (UniProt Q8WZA2); assay: Confirmatory qHTS for agonist of cAMP-regulated guanine nucleotide exchange factor 4 (EPAC2) (AID 1645884);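 further: nucleotide exchange releases bodipy-GDP from Rap1 and this lowers its fluorescence; nearly all actives have a fitted effect of over 65% in size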
# [3] = target: Rap guanine nucleotide exchange factor 4 (Homo sapiens) (UniProt Q8WZA2); assay: Confirmatory qHTS for antagonist of cAMP-regulated guanine nucleotide exchange factor 4 (EPAC2) (AID 1645885); further: nearly all actives have a fitted effect of over 25% in size; further: potency means the concentration at half of the fitted maximal effect
# Chain of Rap guanine nucleotide exchange factor 3 (Homo sapiens) (O95398 whole entry, looked up): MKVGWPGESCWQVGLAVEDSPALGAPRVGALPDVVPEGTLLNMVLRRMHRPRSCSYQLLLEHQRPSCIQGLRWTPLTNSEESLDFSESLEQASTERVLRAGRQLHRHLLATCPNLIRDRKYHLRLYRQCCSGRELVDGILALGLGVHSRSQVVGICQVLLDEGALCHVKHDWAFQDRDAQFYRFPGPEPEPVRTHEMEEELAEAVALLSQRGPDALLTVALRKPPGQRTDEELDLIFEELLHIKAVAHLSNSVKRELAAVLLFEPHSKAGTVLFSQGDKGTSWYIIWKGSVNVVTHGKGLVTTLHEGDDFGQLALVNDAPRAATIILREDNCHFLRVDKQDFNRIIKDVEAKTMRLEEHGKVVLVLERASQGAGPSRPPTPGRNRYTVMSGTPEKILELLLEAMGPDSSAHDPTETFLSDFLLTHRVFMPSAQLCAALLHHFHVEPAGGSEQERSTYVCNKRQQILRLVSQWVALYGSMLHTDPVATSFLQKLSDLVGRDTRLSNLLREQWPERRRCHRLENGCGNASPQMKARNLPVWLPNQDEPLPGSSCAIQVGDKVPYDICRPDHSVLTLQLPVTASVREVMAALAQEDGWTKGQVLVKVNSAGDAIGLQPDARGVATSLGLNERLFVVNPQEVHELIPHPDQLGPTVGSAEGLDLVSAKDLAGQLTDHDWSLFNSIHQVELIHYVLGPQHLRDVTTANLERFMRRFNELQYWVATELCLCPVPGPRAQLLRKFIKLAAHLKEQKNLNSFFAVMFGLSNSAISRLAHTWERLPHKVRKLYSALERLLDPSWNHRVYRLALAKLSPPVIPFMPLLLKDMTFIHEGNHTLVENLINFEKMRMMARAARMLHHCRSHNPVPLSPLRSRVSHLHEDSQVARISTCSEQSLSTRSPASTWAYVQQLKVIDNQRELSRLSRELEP
# Chain of Rap guanine nucleotide exchange factor 4 (Homo sapiens) (Q8WZA2 whole entry, looked up): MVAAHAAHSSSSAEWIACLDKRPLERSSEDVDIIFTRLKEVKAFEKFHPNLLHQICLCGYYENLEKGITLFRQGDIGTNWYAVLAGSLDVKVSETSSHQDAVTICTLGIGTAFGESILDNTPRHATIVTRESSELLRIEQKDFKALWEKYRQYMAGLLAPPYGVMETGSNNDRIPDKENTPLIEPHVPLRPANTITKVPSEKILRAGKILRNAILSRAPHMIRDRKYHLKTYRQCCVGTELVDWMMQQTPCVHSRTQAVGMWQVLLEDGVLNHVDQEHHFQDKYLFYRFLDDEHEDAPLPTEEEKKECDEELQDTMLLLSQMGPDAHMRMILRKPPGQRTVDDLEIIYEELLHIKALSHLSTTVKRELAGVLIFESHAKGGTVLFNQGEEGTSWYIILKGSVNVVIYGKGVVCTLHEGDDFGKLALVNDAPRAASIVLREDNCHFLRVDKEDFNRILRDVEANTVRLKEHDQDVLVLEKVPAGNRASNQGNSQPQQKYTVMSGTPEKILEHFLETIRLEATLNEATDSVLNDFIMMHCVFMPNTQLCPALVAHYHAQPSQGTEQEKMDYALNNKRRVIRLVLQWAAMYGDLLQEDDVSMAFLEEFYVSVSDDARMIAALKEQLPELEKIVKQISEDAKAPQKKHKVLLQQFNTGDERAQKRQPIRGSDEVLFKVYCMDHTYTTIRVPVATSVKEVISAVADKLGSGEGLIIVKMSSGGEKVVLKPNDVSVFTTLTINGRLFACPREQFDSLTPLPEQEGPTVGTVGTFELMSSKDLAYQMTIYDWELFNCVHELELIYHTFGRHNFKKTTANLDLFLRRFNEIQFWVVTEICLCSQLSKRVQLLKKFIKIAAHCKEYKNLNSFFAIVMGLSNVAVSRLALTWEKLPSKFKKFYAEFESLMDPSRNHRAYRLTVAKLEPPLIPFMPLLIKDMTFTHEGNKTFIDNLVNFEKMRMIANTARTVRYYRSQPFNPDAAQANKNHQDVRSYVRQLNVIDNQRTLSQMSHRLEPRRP
SMILES,Potency [1],activation [2],Potency [3],Potency [2]
COc1cc(CNc2ccc(O)cc2)cc(Br)c1OCc1ccccc1F,inactive,"0.373% [at 17.1 µM, percent relative to cAMP agonist control]",inactive,
O=C(c1[nH]c(C(F)(F)F)nc1-c1ccccc1)N1CCC(C(O)(c2ccccc2)c2ccccc2)CC1,inactive,,inactive,inactive
COC(=O)[C@H](Cc1ccccc1)NC(=O)c1ccc2ccccc2n1,inactive,"3.75% [at 17.1 µM, percent relative to cAMP agonist control]",inactive,
COC(=O)c1c(NC(=O)COC(=O)c2ccc(NC(=O)CC#N)cc2)sc2c1CCCCC2,inactive,,inactive,inactive
CCCCC[C@H]1CN(Cc2ccccc2)C(=O)[C@@H]1CC(=O)NCc1ccc(OC)cc1,inactive,,44.1 µM (active),inactive
Oc1ccc(N=Cc2ccc(OCc3ccccc3)cc2)cc1,inactive,"11.9% [at 17.1 µM, percent relative to cAMP agonist control]",inactive,
COc1ccc(S(=O)(=O)/N=C2/NC(=O)/C(=C\c3cc(OC)c(OC)cc3[N+](=O)[O-])S2)cc1,inactive,"0% [at 17.1 µM, percent relative to cAMP agonist control]",inactive,
O=S1(=O)CCOC[C@H](CC2CCCCC2)N1Cc1cccc(C(F)(F)F)c1,inactive,"4.69% [at 17.1 µM, percent relative to cAMP agonist control]",inactive,
COc1ccc(OCCC(=O)OCC(=O)Nc2ccc(S(=O)(=O)N3CCOCC3)cc2)cc1,inactive,"0% [at 17.1 µM, percent relative to cAMP agonist control]",inactive,
CN(C)c1ccc(/C=C/c2cc[n+](C)c3ccccc23)cc1,inactive,,49.4 µM (active),inactive
CC(C)Oc1cc(F)ccc1-c1cc(C(=O)Nc2ccc(C(C)C)cc2)[nH]n1,inactive,,inactive,inactive
O=C1CCC[C@@H]2CC(N(Cc3cc4ccccc4s3)c3ccccc3)C[C@@H]3CCN1[C@H]23 (stereo partly drawn),inactive,,inactive,inactive
Cc1ccc(N=C2NC(=O)/C(=C/C=C/c3ccco3)S2)cc1,inactive,,inactive,inactive
Cc1ccccc1/C=C1\SC(=S)N(/N=C/c2cc([N+](=O)[O-])ccc2O)C1=O,inactive,,inactive,inactive
CN(CC(=O)Nc1ccc(Cl)c(C(F)(F)F)c1)CC(=O)NC1CCCCC1,inactive,,inactive,inactive
CCN(CC)c1ccccc1/C=C/[n+]1ccc(CCCCI)c2ccccc21,inactive,,49.4 µM (active),inactive

SMILES,Potency [1],activation [2],Potency [3],Potency [2]
COC(=O)c1ccc(CSc2nc3scc(-c4cccs4)c3c(=O)[nH]2)o1,inactive,,inactive,inactive
Cc1cccc(NC(=O)CSCC(=O)Nc2cccc(S(=O)(=O)N3CCCCCC3)c2)c1,inactive,"8.94% [at 17.1 µM, percent relative to cAMP agonist control]",inactive,
C[C@@H]1CN([C@@H](C)CO)C(=O)c2ccccc2-c2ccccc2CO[C@@H]1CN(C)S(=O)(=O)c1ccc(C(F)(F)F)cc1,inactive,"1.26% [at 17.1 µM, percent relative to cAMP agonist control]",inactive,
Cc1ccccc1CN1C(=O)C(C)Sc2ccc(-c3ccco3)cc21 (stereo not drawn),inactive,,inactive,inactive
CN(C)S(=O)(=O)N(CC(=O)NCCSc1ccc(Cl)cc1)c1ccccc1,inactive,,inactive,inactive
O=C1Cc2ccccc2C(=O)N1,inactive,,inactive,inactive
COC(=O)[C@]12CCCCC=C1N(Cc1ccco1)C(=O)[C@H](CC(=O)NCc1cccs1)C2,inactive,,inactive,inactive
CC(NS(=O)(=O)OCC(Cl)(Cl)Cl)c1ccc(C(C)(C)C)cc1 (stereo not drawn),inactive,"4.78% [at 17.1 µM, percent relative to cAMP agonist control]",inactive,
CC(=O)N1CCC[C@H]1C(=O)NCC1Cc2cc(-c3cccc(OC(F)(F)F)c3)ccc2O1 (stereo partly drawn),inactive,,44.1 µM (active),inactive
CCc1cc(-c2n[nH]c(C)c2-c2ccccc2Cl)c(O)cc1OC,inactive,,inactive,inactive
CCCN1CCN(c2ncnc3sc(C(=O)Nc4ccc(OC(F)(F)F)cc4)c(C)c23)CC1,inactive,,inactive,inactive
COc1ccc(S(=O)(=O)N2CCCCC2)cc1NC(=O)c1c(F)cccc1Cl,inactive,,inactive,inactive
Cn1c(N)c(C(=O)COC(=O)CCCOc2ccc(Cl)cc2Cl)c(=O)n(C)c1=O,inactive,,37.9 µM (active),inactive
Cc1ccc(C)n1-c1nn(S(=O)(=O)c2ccccc2)c2cccc(F)c12,inactive,,13.5 µM (active),inactive
CC(C)C[C@H]1COCCS(=O)(=O)N1Cc1cccc(C(F)(F)F)c1,inactive,,inactive,inactive
